HCMV inh: qHTS Assay for inhibitors of the human cytomegalovirus (HCMV). HFF cells, HCMV-luciferase reporter, 72 h; active compounds read low. activity change, negative = inhibition, % at 57.5 µM. actives 4.5% (n = 410,000). AID 1259415, 2018; in the data active = activity change below about -60%; inconclusive = no clear call, values can overlap the other calls; inactive = above about -39%
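Cell-based, HFFs, 1000 cells/well, 16 h 37C; cpds in DMSO + HCMV-luc, MOI 1 PFU/cell; 72 h 37C; OneGlo luminescence after 5 min RT; norm. to buffer vs Salinomycin 10uM.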
HCV inh: qHTS Assay for Inhibitors of Hepatitis C Virus (HCV). Huh7.5.1 HCVcc-Cre infection, luciferase reporter, 44 h. Potency, µM (titrated, usually from 41.8 µM), actives largely listed as inhibitors. actives 3.4% (n = 340,000)
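Whole-lifecycle infectious HCVcc-Cre system; cells 1,000/well, compound then virus (~0.5 moi) added 4 h after plating, 44 h culture. Luciferase read 15 sec following 15 min substrate incubation, room temp.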
Pf growth 96h: Primary qHTS for delayed death inhibitors of the malarial parasite plastid, 96 hour incubation | P. falciparum luciferase reporter growth, 96 h | Potency, µM (series often up to 28.7 µM), hits mostly inhibitors | actives 6.9% (n = 320,000) | AID 504834, 2011
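Plates of compound plus infected erythrocytes (2% hematocrit, 0.05% parasitemia final) incubate 96 hours, 37 C, 5% CO2. Detection reagent added; reduced luminescence from the parasites' luciferase reporter flags inhibition.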
Pf growth 48h: Primary qHTS for delayed death inhibitors of the malarial parasite plastid, 48 hour incubation; P. falciparum luciferase growth in erythrocytes, 48 h; actives 5.9% (n = 310,000); Potency, µM (highest dose often 28.7 µM), hits mostly inhibitors
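Luciferase-expressing P. falciparum in infected erythrocytes (2% hematocrit, 0.1% parasitemia final) in RPMI 1640/0.5% Albumax were exposed to compound for 48 hours at 37 C, 5% CO2; growth read as luminescence.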
Numbers stand for hits; n = inactive; u = inconclusive; x = not tested or not shown; [ ] = remark or other dose. This is a sample that favours compounds with a hit; in the whole collection about 13% have one here. Unless noted, calls come from the whole dose curve; as a rule, active = well fitted inhibition curve with a large enough effect; inconclusive = small, poorly fitted or top-dose-only effect, or another doubt; inactive = no such curve, though single readings can be large or run the other way.

SMILES	HCMV inh	HCV inh	Pf growth 96h	Pf growth 48h
COCCNc1oc(/C=C/c2ccc(F)cc2)nc1C#N	n	x	x	x
COc1ccccc1C(=O)NCCCNc1ccc([N+](=O)[O-])cc1	n	n	13µM	n
COc1ccc(Cc2nnc(SCC(=O)N3CCCC(C)C3)o2)cc1 (configuration not stated)	u	n	u	7.4µM
COC(=O)c1cc(OC)c(OC)cc1NC(=O)CC1CCCCC1	n	n	n	10µM
Cc1nn(C)c2c1c(-c1ccccc1)cc(=O)n2Cc1ccc(F)cc1	n	x	x	x
CC(C)CCn1c(-c2nonc2N)nc2ccccc21	u	11µM	n	n
COCC(=O)Nc1cc(Sc2ccccc2)ccc1N=C(NC(=O)OC)NC(=O)OC	x	x	n	n
COc1cc(CNCCSc2nnnn2C)ccc1OCc1ccccc1C	n	x	x	x
O=C(Nc1ccccc1C(=O)Nc1nnc(C(F)(F)F)s1)c1ccccc1	-99.2	n	2.62µM	1.17µM
CCn1c(=O)c([N+](=O)[O-])c(N2CCOCC2)c2ccccc21	n	n	10µM	n
CC(C)(/C=N/O)N(O)C=C1C=CC(=O)C=C1	n	n	n	n
CCN(CC)C(=O)c1sc2nc(-c3cccs3)cc(-c3cccs3)c2c1N	-64	n	u	4.1µM
CCOC(=O)c1c(NC(=O)CN2CCCc3ccccc32)sc(C)c1CC	n	u	u	u
Cc1ccc(C(=O)NCC(c2ccc3c(c2)OCO3)N2CCN(c3ccc(F)cc3)CC2)cc1 (configuration not stated)	n	x	x	x
COc1ccc2nc(SCC(=O)c3c(C)[nH]c4ccccc34)nc(C)c2c1	n	x	x	x
Cc1ccc2nc(COc3cccc(NC(=O)COc4ccccc4F)c3)cc(=O)n2c1	n	x	x	x
O=C(Cc1ccccc1)OCC(=O)c1ccccc1	n	n	11.7µM	n
COc1cccc(OCCNc2cc(N3CCOCC3)ccc2[N+](=O)[O-])c1	n	14µM	0.41µM	n
Cc1cc(-c2nn3c(-c4ccccc4)nnc3s2)c2ccccc2n1	n	u	n	u
N#CC(C#N)=C(N)CSc1cccc[n+]1[O-]	u	n	12µM	5.2µM
CCCCn1c(O)c(C(CC)=NCc2cc(OC)cc(OC)c2)c(=O)[nH]c1=O	n	13µM	u	n
Cc1ccc(C)c(N2CC(O)(c3cccs3)[N+]3=C2CCCC3)c1 (configuration not stated)	u	n	u	10µM
Cc1cc(OC(C)C(=O)Nc2cccc(-c3nc4ccccc4o3)c2)cc(C)c1Cl (configuration not stated)	n	x	x	x
Cc1ccc(C(=O)NN2C(=O)C3C4C=CC(C4)[C@@H]3C2=O)cc1 (some centres not stated)	n	n	n	1.85µM
CCN(CC)S(=O)(=O)c1ccc(S(=O)(=O)NCc2cccs2)cc1	n	n	8.3µM	n
SMILES	HCMV inh	HCV inh	Pf growth 96h	Pf growth 48h
CC(C)(C)OC(=O)NCCCCCNC(=O)c1nc[nH]c1C(=O)NCc1ccc(CNC(=O)OC(C)(C)C)cc1	-94.9	8.91µM	x	x
O/C=c1\ccc2cccc3nc(C(F)(F)F)nc1c23	n	u	n	n
Cc1ccc(S(=O)(=O)c2c(N)n(CCN3CCOCC3)c3nc4ccccc4nc23)cc1C	x	n	n	u
COCCn1c(C)cc(O)c(C(c2cccc(F)c2)N2CCN(c3ccccc3)CC2)c1=O (configuration not stated)	n	x	x	x
CCOC(=O)Cn1c(C(F)(F)F)nc2nc(Cl)c(Cl)nc21	-98	u	x	x
Cc1cccc(N2CCN(C(c3ccccc3)c3nnc(-c4ccccc4Cl)o3)CC2)c1C (configuration not stated)	n	x	x	x
COc1ccccc1NC(=O)c1ccc2c(c1)N(CC#N)C(=O)C(C)(C)O2	u	u	11.7µM	n
COc1ccc(CCNC(=O)C(=O)NCC(c2ccco2)S(=O)(=O)c2ccc(C)cc2)cc1 (configuration not stated)	n	x	x	x
CCN(CC)c1ccc(NC(=O)Cn2nc(C)n3cccc3c2=O)c(C)c1	n	x	x	x
COc1cc(C2CC(=O)c3c([nH]c(C(=O)OC4CCCCC4)c3C)C2)cc(OC)c1OC (configuration not stated)	n	x	x	x
COc1ccc(CCCC(=O)N/N=C/c2cccc(OC)c2O)cc1C	-99.1	u	n	n
CCc1ccccc1NC(=O)Cn1c(=O)n(-c2ccc(C)cc2)c(=O)c2cc(OC)c(OC)cc21	n	x	x	x
C[C@@H](C(=O)Nc1ccc2c(c1)OCO2)n1c(=O)[nH]c2ccccc2c1=O	n	n	u	n
CCCS(=O)(=O)c1ncc(Cl)c(C(=O)Nc2c(C(=O)c3ccccc3)oc3ccccc23)n1	n	x	x	x
CCc1ccc(OCC2c3cc(OC)c(OC)cc3CCN2C(=O)Cc2ccc(OC)c(OC)c2)cc1 (configuration not stated)	n	x	x	x
COCCCN1C(=O)c2ccc(C(=O)Nc3ccc(C)cc3C)cc2C1=O	-92.4	n	n	n[0.00184 µM]
Clc1cccc(-c2nnc3n2CCCCC3)c1	n	n	n	n
CCOC(=O)c1c(NC(=O)CSc2nc3ccccc3c(=O)n2-c2ccc(F)cc2)sc(C(C)=O)c1C	n	n	3.3µM	4.1µM
COc1cc(C(=O)Nc2cccc(-c3nc4ncccc4o3)c2C)cc(OC)c1OC	-106	u	u	n
Cn1c(=O)c2c(nc(Br)n2Cc2ccc3ccccc3c2)n(C)c1=O	n	u	5.22µM	x
N#Cc1c(-c2ccco2)c2c([nH]c1=S)CCCC2	n	n	10µM	n
Cn1cnc(S(=O)(=O)N[C@H]2CC[C@@]34CCCN3C(=O)CCC[C@H]4[C@H]2Cc2ccccc2)c1	n	x	x	x
CC1N(C)c2cc(NC(=O)c3ccco3)ccc2C1(C)C (configuration not stated)	-69.9	n	n	n
CC(=O)N(CCC1(C(C)C)CCOC(C)(C)C1)Cc1ccco1 (configuration not stated)	n	n	n	u
CC(=O)c1cccc(NC(=O)c2ccc3c(c2)N(Cc2ccc(C)cc2)CCS3)c1	n	x	x	x
CCCCOC(=O)c1ccc(NC(=O)c2ccc3c(c2)CCCN3S(C)(=O)=O)cc1	n	x	x	x
O=S(=O)(c1ccccc1)[C@@]1(c2ccccc2)C[C@@H]2ON=C(c3cccc(Br)c3)[C@@H]2C1	n	u	u	11.7µM
COc1ccc(C2N(C(=O)CN3CCCC3)CCCN2S(=O)(=O)c2ccccc2)cc1 (configuration not stated)	n	n	u	5.2µM

Screening results deposited in PubChem BioAssay by National Center for Advancing Translational Sciences (NCATS).
